Screening results deposited in PubChem BioAssay by Broad Institute.
The entries come from a sample that favours hits as a whole.
miR-122 inh: activators of miR-122 sensor in Huh7 cells. Huh7 psiCHECK-miR122 Renilla luciferase sensor, 48 h. activation, % at 12.5 µM. 340,000 tested, 0.14% active. AID 623901;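 active = mean activation of 30% or more, with every replicate also reaching 30%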;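 also: higher luciferase signal means stronger suppression of miR-122 activity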
Of the large screens only hits and unclear results are named; the others gave an inactive call.

CC(=O)N(C)C[C@@H]1Oc2cc(/C=C/c3ccccc3)ccc2S(=O)(=O)N([C@H](C)CO)C[C@@H]1C	none
COc1ccc(C#Cc2cnc3c(c2)C(=O)N([C@H](C)CO)C[C@H](C)[C@H](CN(C)C(=O)NC2CCCCC2)O3)cc1OC	none
CCCN(C)C[C@H]1Oc2cc(C#CC3(O)CCCC3)ccc2S(=O)(=O)N([C@@H](C)CO)C[C@H]1C	none
COCC(=O)N1[C@H](CO)[C@H]2c3ccccc3N(C(=O)c3ccccc3F)C[C@H]21	miR-122 inh 44.2
CC(C)C(=O)Nc1ccc2c(c1)C(=O)N(C)[C@H]1CC[C@H](CC(=O)NCc3cccc(F)c3)O[C@H]1CO2	none
CCC(=O)Nc1ccc2c(c1)OC[C@H](C)N(Cc1ccccc1F)C[C@H](C)[C@H](OC)CN(C)C2=O	none
O=C(O)c1ccc2c(c1)C(=O)N(CCCCCCCN1C(=O)c3ccc(C(=O)O)cc3C1=O)C2=O	none
COCC(=O)N(C)C[C@H]1Oc2ncc(C#Cc3ccccc3OC)cc2C(=O)N([C@@H](C)CO)C[C@H]1C	none
COCC(=O)N(C)C[C@@H]1Oc2ncc(C#Cc3ccncc3)cc2C(=O)N([C@@H](C)CO)C[C@@H]1C	none
C[C@H]1CN([C@@H](C)CO)S(=O)(=O)c2ccc(-c3cncnc3)cc2O[C@@H]1CN(C)C(=O)Cc1ccncc1	none
CO[C@@H]1CN(C)C(=O)c2ccc(NC(=O)c3cc(C)on3)cc2OC[C@@H](C)N(S(=O)(=O)c2ccccc2)C[C@H]1C	none
O=S(=O)(c1ccccc1)N(CC(O)COc1ccccc1)c1ccccc1 (stereo not drawn)	none
CCCNC(=O)Nc1ccc2c(c1)OC[C@@H](C)NC[C@H](C)[C@H](OC)CN(C)C2=O	none
CN1C(=O)c2cc(NC(=O)c3cccc(F)c3)ccc2OC[C@@H]2O[C@H](CC(=O)Nc3ccccc3)CC[C@H]21	miR-122 inh 55.0
CCn1c(CCNC(=O)c2ccc(OC)cc2)nnc1SCC(=O)Nc1ccccc1F	none
C/C=C/c1cnc2c(c1)C(=O)N([C@H](C)CO)C[C@@H](C)[C@H](CN(C)S(=O)(=O)c1cccs1)O2	none
COc1ccccc1-c1ccc2c(c1)O[C@H](CN(C)C(=O)Nc1ccccc1)[C@H](C)CN([C@@H](C)CO)S2(=O)=O	none
COc1ccc(C#Cc2ccc([C@H]3[C@H](CO)N4CCCCN(C(=O)Nc5ccccc5)C[C@@H]34)cc2)cc1	miR-122 inh 35.1
COCC#Cc1cnc2c(c1)C(=O)N([C@H](C)CO)C[C@@H](C)[C@@H](CN(C)C(=O)Nc1ccc(OC)cc1)O2	none
C[C@@H]1CN([C@H](C)CO)S(=O)(=O)c2ccc(C#Cc3cccnc3)cc2O[C@@H]1CN(C)CC1CCOCC1	none
COc1ccccc1C#Cc1ccc2c(c1)O[C@H](CN(C)Cc1cncnc1)[C@@H](C)CN([C@@H](C)CO)S2(=O)=O	none
C[C@H](CO)N1C[C@H](C)[C@H](CN(C)C(=O)c2ccncc2)Oc2cc(C#C[C@@H](C)O)ccc2S1(=O)=O	none
Cc1cc(C)cc(Cn2c3ccc(NC(=S)NCc4ccccc4F)cc3c(=O)n2C)c1	none
CO[C@H]1CN(C)C(=O)c2cc(NC(=O)c3ccc(F)cc3)ccc2OC[C@@H](C)N(C)C[C@H]1C	none
CC(=O)NC(c1ccc(C)cc1)c1cc(Cl)c2cccnc2c1O (stereo not drawn)	miR-122 inh 30.8
CCN(CC)c1ccc(/C=N/NC(=O)c2ccoc2C)c(O)c1	miR-122 inh 49.7
CCCC#Cc1cnc2c(c1)C(=O)N([C@@H](C)CO)C[C@H](C)[C@@H](CN(C)Cc1ccccc1)O2	none
CCC(=O)Nc1ccc2c(c1)OC[C@@H](C)N(C(=O)c1ccccn1)C[C@H](C)[C@@H](OC)CN(C)C2=O	none
O=C1NC(=O)/C(=C\c2ccccc2OCc2ccc([N+](=O)[O-])cc2)N1	miR-122 inh 37
O=C(NNS(=O)(=O)c1ccc(Cl)cc1)c1cccc(S(=O)(=O)N2CCOCC2)c1	none
CCCCNc1cc(C)nc(NCc2ccccc2)n1	miR-122 inh 41
CC(=O)C[C@H]1c2cc(C(F)(F)F)ccc2S(=O)(=O)N1C1CCCC1	none
CN[C@H]1C[C@H]2c3[nH]c4ccc(-c5ccc(OC)cc5)cc4c3CCN2C(=O)[C@H]1[C@H](C)O	miR-122 inh 32.2
COc1ccccc1N(CC(=O)N1CCCCC1C)S(=O)(=O)c1ccc(Cl)cc1 (stereo not drawn)	none
Cc1ccc(-c2ccc3c(c2)O[C@H](CN(C)C(=O)CC2CC2)[C@H](C)CN([C@@H](C)CO)S3(=O)=O)cc1	miR-122 inh 52.5
C[C@H]1CN([C@@H](C)CO)C(=O)c2cc(-c3cccc(F)c3)cnc2O[C@H]1CN(C)C(=O)C1CCOCC1	none
C[C@@H]1CN([C@@H](C)CO)S(=O)(=O)c2ccc(-c3ccccc3)cc2O[C@@H]1CN(C)C(=O)c1ccc2c(c1)OCO2	miR-122 inh 44.3
C[C@H]1CN([C@@H](C)CO)S(=O)(=O)c2ccc(-c3cncnc3)cc2O[C@H]1CN(C)C(=O)Cc1cccnc1	none
C[C@H](CO)N1C[C@H](C)[C@H](CN(C)Cc2ccc(C(=O)Nc3ccccc3N)cc2)Oc2ccc(NC(=O)Nc3ccc4c(c3)OCO4)cc2CC1=O	none
CC1CCN(CCc2nc3cc(NC(=O)Nc4ccccc4)ccc3n2C)CC1	miR-122 inh 31
C[C@@H]1CN([C@H](C)CO)S(=O)(=O)c2ccc(C#C[C@@H](C)O)cc2O[C@H]1CN(C)Cc1cncnc1	none
CCCCCCCCCn1c2c(c(=N)c3c1CCC3)CCC2	miR-122 inh 47
Cc1ccccc1-c1ccc2c(c1)O[C@H](CN(C)C(=O)Nc1ccccc1)[C@H](C)CN([C@@H](C)CO)S2(=O)=O	none
C[C@@H]1CN([C@H](C)CO)S(=O)(=O)c2ccc(C#C[C@@H](C)O)cc2O[C@@H]1CN(C)C	none
COc1ccc(NS(=O)(=O)c2cc(NC(=O)Cc3c(F)cccc3Cl)ccc2OC)cc1	none
COCC#Cc1cnc2c(c1)C(=O)N([C@H](C)CO)C[C@@H](C)[C@H](CN(C)C(=O)Nc1c(C)noc1C)O2	none
C[C@@H]1CN([C@@H](C)CO)C(=O)c2cc(C#C[C@@H](C)O)cnc2O[C@H]1CN(C)C(=O)CN(C)C	none
C[C@@H]1CN([C@H](C)CO)C(=O)c2cc(C3=CCCCC3)cnc2O[C@@H]1CN(C)CC1CCOCC1	none
C[C@H]1CN([C@@H](C)CO)C(=O)c2cc(-c3ccncc3)cnc2O[C@@H]1CN(C)C(=O)c1ccccc1F	none
O=C(c1cccnc1)N1C[C@H]2[C@@H](c3ccccc31)[C@H](CO)N2C(=O)C1CCCC1	miR-122 inh 40.0
COCC(=O)Nc1ccc(S(=O)(=O)NCCc2ccccc2)cc1	none
C[C@@H]1CN([C@@H](C)CO)C(=O)c2cc(/C=C/c3ccccc3)cnc2O[C@@H]1CN(C)C(=O)C1CCC1	none
CC(=O)Nc1ccc(S(=O)(=O)Nc2cccc(-c3nc4ccccc4o3)c2)cc1	none
CC(C)CC#Cc1ccc([C@H]2[C@@H](CO)N3CCCCN(S(=O)(=O)Cc4ccccc4)C[C@H]23)cc1	miR-122 inh 34.5
Cc1ccc(S(=O)(=O)Nc2cccc(-c3cn4ccsc4n3)c2)cc1	none
CO[C@H]1CN(C)C(=O)c2cc(NC(=O)Cc3ccccc3)ccc2OC[C@H](C)N(C)C[C@H]1C	none
CC(C)C#Cc1cnc2c(c1)C(=O)N([C@H](C)CO)C[C@H](C)[C@@H](CN(C)Cc1ccccn1)O2	none
COc1ccccc1S(=O)(=O)Nc1cccc(S(=O)(=O)N2CCCC2)c1	none
COc1ccc(N2C(=O)c3cccc4c(N(C)CCO)ccc(c34)C2=O)cc1	none
COc1ccc(OC)c(S(=O)(=O)N/N=C\c2ccc3c(c2)OCO3)c1	none
C[C@H](CO)N1C[C@H](C)[C@@H](CN(C)C(=O)C2CC2)Oc2cc(-c3ccncc3)ccc2S1(=O)=O	none
Cc1noc(C)c1NC(=O)N(C)C[C@@H]1Oc2cc(C#CCC(C)C)ccc2S(=O)(=O)N([C@@H](C)CO)C[C@H]1C	none
CC(C)Cc1nc2sc3c(=O)[nH]cnc3c2c2c1CCC2	none
C/C=C/c1ccc2c(c1)O[C@@H](CN(C)Cc1ccccc1)[C@@H](C)CN([C@@H](C)CO)S2(=O)=O	none
